Test results published in PubChem BioAssay (NCI).
The panel holds about 79,000 compounds, 15% with a hit somewhere; the sample as a whole holds those more often. The source made the active and inactive calls. Rule as the data show it: active = growth inhibition above about 70%; inactive = the rest.

Test: NCI Yeast Anticancer Drug Screen. Data for the bub3 strain (AID 167)
Settings: S. cerevisiae bub3 mutant strain, active compounds read high
Description: Growth inhibition of yeast strains with defined genetic alterations is measured as a screen for potential anti-cancer activity. Selected strains with alterations in DNA damage repair or cell cycle control were exposed to compounds and growth inhibition was measured relative to vehicle treated controls. The strain used in this assay is bub3

[1] = at 5.0 µM (retest, dose inferred, filed as 0.5)
[2] = at 50.0 µM (retest, dose inferred, filed as 5.0)

Measured: growth inhibition

C(=N/NC1=NCCN1)/c1c2ccccc2c(/C=N\NC2=NCCN2)c2ccccc12
inactive: at 1.2 µM -17% | at 3.7 µM -21% | [1] -35% | at 11.0 µM -17% | at 33.0 µM 58%
active: [2] 83% | at 50.0 µM 79.7% | at 100.0 µM 88%

CCCCC(CC)C(=O)Oc1ccc(C(=O)c2ccccc2)c(O)c1 (stereo not given)
inactive: at 1.2 µM 21% | at 3.7 µM 27% | [1] -1% | at 11.0 µM 32% | at 33.0 µM 69%
active: [2] 89% | at 50.0 µM 73% | at 100.0 µM 98%

CC(=O)C1=C(C)O/C(=C/c2cccc(Cl)c2)C1=O
inactive: at 1.2 µM 0% | at 3.7 µM 12% | [1] 5% | at 11.0 µM 18% | at 33.0 µM 26% | [2] 47% | at 50.0 µM -8%
active: at 100.0 µM 91%

CC(=O)Oc1ccc(C(=O)c2ccccc2)c(O)c1
active: [2] 88% | at 50.0 µM 74% | at 100.0 µM 95%
inactive: at 1.2 µM -36% | at 3.7 µM -38% | [1] 5% | at 11.0 µM -58% | at 33.0 µM -25%

CCOC(=O)CNC(=O)c1[nH]cnc1/N=N/N(C)C
active: [2] 96% | at 50.0 µM 91.4% | at 100.0 µM 98%
inactive: at 1.2 µM 22% | at 3.7 µM 31% | [1] 3% | at 11.0 µM 29% | at 33.0 µM 62%
